Inhibition data for 1 compound are collected here from PubChem BioAssay AID623944 (Vanderbilt Specialized Chemistry Center, 2012).

A short description of this experiment: PubChem AID 623944. The conditions noted are these: Ricerca radioligand binding panel, % inhibition, at 10 µM, stronger effect = higher value.

For orientation: inhibition means the change of the read-out against control, counted positive when it falls.

Active and inactive are the calls of the source. No rule for the calls is given here.

As for `O=C(Nc1ccc(N(Cc2ccsc2)C(=O)Cn2nnc3ccccc32)cc1)C1CC1`, the inhibition was 75% (inactive). In addition, under “GABA-A flunitrazepam site inhibition”, the inhibition stood at 22%. In addition, the inhibition (adenosine A3 binding inhibition) is 20%. Further, the inhibition (androgen receptor binding inhibition) was found to be 42%. Besides, the inhibition (cannabinoid CB1 binding inhibition) came out at 25%. For the setting “dopamine D2S binding inhibition”, the inhibition turned out to be 4%. Besides, the inhibition (dopamine transporter binding inhibition) is 12%. Also, the inhibition (hERG binding inhibition) amounted to 15%. The inhibition (kappa opioid binding inhibition) came out at 20%. For the same compound, the inhibition (muscarinic M1 binding inhibition) is -7%. In addition, the inhibition (norepinephrine transporter binding inhibition) was found to be 18%. Also, the inhibition (serotonin transporter binding inhibition) was -1%. Where the note is “sigma receptor binding inhibition”, the inhibition was 42%.
